Test results: PubChem BioAssay (NCATS)
Values without a mark were called inactive. Records with an inconclusive call do not appear. Entries that show only a call come without a potency. Calls of active or inactive are those of the source. Unless noted, calls follow the shape of the dose curve; as a rule, active = well fitted curve in the direction sought with a large enough effect; inconclusive = small, poorly fitted or top-dose-only effect, or another doubt; inactive = no such curve, though single readings can be large; an effect the other way counts as inactive or inconclusive.

What was measured:
[1] = target: Mitogen-activated protein kinase 10 (Mus musculus) (UniProt Q61831); assay: JNK3 AlphaScreen Assay (AID 530; active = well fitted curve in either direction with a large enough effect, not every such curve was filed as active;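 also: kinase came from lysate of stimulated human HepG2 cells; signal reports phosphorylation of biotinylated GST-cJun 1-79 at Ser73 with 10 µM ATP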)
In short: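 qHTS titrations with 15 min compound pre-incubation before adding ATP (10 uM final). Read-out: AlphaScreen of Ser73-phosphorylated biotin-GST-cJun using HepG2 lysate JNK3 activated by IL-1β and TNFα.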

[2] = Cell Viability - HUV-EC-C (AID 542);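 also: cells exposed to compound for 40 hours; nearly all actives have a fitted effect of over 35% in size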
In short: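 Cells were seeded at 1000 per well and incubated 5 hr at 37 °C before compound addition. After 40 hr at 37 °C, CellTiter-Glo reagent was added for 20 min and luminescence read. AC50 values came from Hill-equation modelling.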

[3] = Cell Viability - Renal Proximal Tubule (AID 545);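 also: cells exposed to compound for 40 hours; nearly all actives have a fitted effect of over 40% in size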
In short: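 Rat kidney proximal tubule cells, freshly isolated; 1000 cells/well, 5 hr settle, compound 40 hr 37 °C. CellTiter-Glo 20 min RT, luminescence read. AC50 by standard Hill fit.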

[4] = Cellular Toxicity (caspase-3) HepG2 (AID 654);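 also: cells exposed to compound for 16 hours before reading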
In short: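 Caspase 3/7 activation in HepG2 is measured as rising luminescence after a 16 hr treatment at 37 °C. Values are scaled between DMSO basal and 100 uM tamoxifen, and AC50 is fitted with the Hill equation.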

[5] = Cellular Toxicity (caspase-3) Jurkat (AID 655); conditions: Jurkat caspase-3 activation, luminescence; caspase-3 activation: at 92.2 µM (top of the series), DMSO = 0%, tamoxifen = 100%;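 also: cells exposed to compound for 16 h at 37 °C before reading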
In short: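 Luminescent caspase-3/7 readout (aminoluciferin substrate cleavage) in human T-cell leukemia Jurkat cells after 16 hr compound exposure. Concentration-response normalized to DMSO and 100 uM tamoxifen; AC50 by standard Hill equation.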

[6] = Cellular Toxicity (caspase-3) NIH 3T3 (AID 666)
In short: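 Cells were plated at 1000 per well and incubated 5 hr at 37°C, then compound was added for 16 hr. Caspase-Glo 3/7 reagent followed for 20 min at room temperature before luminescence was read.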

[7] = Cellular Toxicity (caspase-3) Renal Proximal Tubule (AID 667);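 also: cells exposed to compound for 16 hours at 37 °C before detection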
In short: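 Luminescent caspase 3/7 signal from peptide-aminoluciferin cleavage measures apoptosis in freshly isolated rat kidney proximal tubule cells after 16 h compound exposure. Concentration-response data are normalized to DMSO and 10 uM staurosporine, and AC50 values come from Hill equation fits.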

[8] = MultiTox-Fluor Cytotoxicity Assay - LYMP1-001 - Dead Cells (AID 946)
In short: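 Cytotoxicity as increased dead-cell protease fluorescence (bis-AAF-R110, 485/520 nm), read 60 min after MultiTox-Fluor reagent. Human lymphoblastoid line exposed 16 h; Hill-fitted AC50, with DMSO as 0% and 15 uM tetraoctylammonium bromide as 100%.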

[9] = MultiTox-Fluor Cytotoxicity Assay - LYMP1-002 - Live Cells (AID 955);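 also: cells exposed to compound for 16 hours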
In short: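 Cells were seeded at 2500 per well and incubated 5 hr. Compounds were then added for 16 hr at 37 C, followed by MultiTox-Fluor reagent for 60 min at room temperature and fluorescence reading of viable-cell protease signal.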

[10] = Cell Viability - LYMP2-009 (AID 968); also: nearly all actives have a fitted effect of over 55% in size
[11] = Cell Viability - LYMP2-019 (AID 973); also: nearly all actives have a fitted effect of over 55% in size
In short: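 Cytotoxicity is scored as a concentration-dependent drop in cellular ATP after cells (2500/well) receive compound for 24 hr at 37 C. Tetraoctylammonium bromide serves as positive control.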

[12] = Cell Viability - LYMP2-023 (AID 975); also: nearly all actives have a fitted effect of over 55% in size
In short: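 Steps: seed 2500 human lymphoblastoid cells per well, incubate 5 hr at 37 C, add compound for 24 hr at 37 C, add CellTiter-Glo, hold 30 min at room temperature, read luminescence. AC50 derived by Hill modelling.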

[13] = Cell Viability - LYMP2-002 (AID 977);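 also: compound exposure lasted 24 h at 37 °C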
In short: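 Human lymphoblastoid cells (2500/well) in complete medium were preincubated 5 hr at 37 C, then exposed to compounds for 24 hr at 37 C. Intracellular ATP was read by CellTiter-Glo luminescence; AC50 came from Hill-equation concentration-response fits.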

[14] = Cell Viability - LYMP2-026 (AID 989); also: nearly all actives have a fitted effect of over 50% in size
In short: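 Cells are seeded at 2500 per well and held 5 hr at 37 C. Compounds are added in concentration series for 24 hr, then CellTiter-Glo reagent is applied and luminescence read.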

[15] = target: Peroxisome proliferator-activated receptor gamma (Homo sapiens) (UniProt P37231); assay: qHTS assay for small molecule agonists of peroxisome proliferator-activated receptor gamma signaling (AID 588536; active = well fitted curve in the direction sought with a large enough effect in the signal ratio, with a control signal flat, not every such curve was filed as active; the % refers to the signal ratio)
Chain of Peroxisome proliferator-activated receptor gamma (Homo sapiens) (P37231 whole entry, looked up): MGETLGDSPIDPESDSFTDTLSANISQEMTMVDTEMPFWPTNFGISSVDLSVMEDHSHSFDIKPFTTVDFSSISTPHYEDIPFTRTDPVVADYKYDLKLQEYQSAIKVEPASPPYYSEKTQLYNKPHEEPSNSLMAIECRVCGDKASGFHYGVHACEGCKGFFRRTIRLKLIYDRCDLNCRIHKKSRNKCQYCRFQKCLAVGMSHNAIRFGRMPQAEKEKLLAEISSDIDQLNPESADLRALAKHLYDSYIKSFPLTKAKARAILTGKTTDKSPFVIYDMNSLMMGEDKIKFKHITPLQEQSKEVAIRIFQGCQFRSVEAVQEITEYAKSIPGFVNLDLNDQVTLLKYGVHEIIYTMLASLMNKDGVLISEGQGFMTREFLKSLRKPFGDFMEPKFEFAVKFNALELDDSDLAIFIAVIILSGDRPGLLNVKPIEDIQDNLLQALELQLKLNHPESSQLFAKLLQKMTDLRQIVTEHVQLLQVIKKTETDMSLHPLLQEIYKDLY
In short: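 This is an agonist-mode beta-lactamase reporter assay in HEK293 PPAR-gamma-UAS-bla cells with 1% charcoal/dextran FBS. Compound titrations ran 16 h at 37 C before CCF4 detection. EC50 and efficacy are Hill fits scaled to 2 uM rosiglitazone (100%) and DMSO basal.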

[16] = target: Vitamin D3 receptor (Homo sapiens) (UniProt P11473); assay: qHTS assay for small molecule agonists of vitamin D receptor signaling (AID 588543; calls by dose curve)
Chain of Vitamin D3 receptor (Homo sapiens) (P11473 whole entry, looked up): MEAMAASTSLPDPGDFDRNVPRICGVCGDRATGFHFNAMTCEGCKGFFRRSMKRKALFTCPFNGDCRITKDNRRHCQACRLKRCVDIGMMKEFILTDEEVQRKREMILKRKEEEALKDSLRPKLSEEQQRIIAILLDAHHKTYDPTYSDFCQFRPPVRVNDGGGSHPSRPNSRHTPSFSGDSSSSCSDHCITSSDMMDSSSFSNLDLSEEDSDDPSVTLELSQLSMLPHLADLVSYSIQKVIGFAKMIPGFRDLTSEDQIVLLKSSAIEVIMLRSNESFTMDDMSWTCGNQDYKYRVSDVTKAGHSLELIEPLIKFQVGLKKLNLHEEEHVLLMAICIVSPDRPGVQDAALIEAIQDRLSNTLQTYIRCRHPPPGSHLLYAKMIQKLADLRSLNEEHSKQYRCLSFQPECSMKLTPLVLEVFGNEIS
In short: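 β-lactamase reporter, VDR-UAS-bla HEK293T, agonist mode. Cells plated 5 h at 37 °C, compound titration 16 h at 37 °C, CCF4 dye 2 h RT, ratio 460/530 nm. Hill fit → EC50, efficacy vs 50 nM 1α,25-(OH)2D3.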

[17] = qHTS assay for small molecule disruptors of the mitochondrial membrane potential - 5 hr assay (AID 651755; calls by dose curve; also: nearly all actives have a fitted effect of over 40% in size; also: potency is read from the fitted curve at half-maximal effect)
In short: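 Membrane-potential dye readout: red aggregate (540 ex/590 em) versus green monomer (490 ex/535 em) fluorescence after 30 min dye loading, following 5 hr compound exposure at 37C of overnight-plated HepG2 cells.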

[18] = MultiTox-Fluor Cytotoxicity Assay - LYMP1-001 - Live Cells (AID 947)
[19] = Cell Viability - LYMP2-011 (AID 969); also: nearly all actives have a fitted effect of over 60% in size
In short: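 In this qHTS cytotoxicity format, compounds are tested across concentrations on human lymphoblastoid cells in complete medium for 24 hours at 37 C. Viability is taken as cellular ATP measured by luciferase luminescence.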

[20] = Cell Viability - LYMP1-002 - Assay at 24 hr (AID 993)
In short: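 Acute toxicity is measured as concentration-dependent loss of cellular ATP in a human lymphoblastoid line (Coriell LYMP1-002) after 24 h treatment in complete medium. ATP is quantified by luciferase luminescence and AC50 derived by Hill modelling.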

| Compound | Potency [1] | Potency [2] | outcome [3] | outcome [4] | caspase-3 activation [5] [%] | Potency [6] | outcome [7] | outcome [8] | outcome [9] | Potency [10] | Potency [11] | Potency [12] | Potency [13] | Potency [14] | outcome [15] | outcome [16] | Potency [17] | outcome [18] | Potency [19] | Potency [20] |
| --- | --- | --- | --- | --- | --- | --- | --- | --- | --- | --- | --- | --- | --- | --- | --- | --- | --- | --- | --- | --- |
| OCCBr | inactive | inactive | inactive | inactive | -0.73 | inactive | inactive | inactive | inactive | inactive | inactive | inactive | inactive | inactive | inactive | inactive | inactive |  |  |  |
| CCCCC#N | inactive | inactive | inactive | inactive | 0.125 | inactive | inactive | inactive | inactive | inactive | inactive | inactive | inactive | inactive |  |  | inactive | inactive | inactive | inactive |
| CC(C)[C@]12CC(=O)[C@H](C)[C@H]1C2 | inactive | inactive | inactive |  | 0.322 | inactive | inactive | inactive | inactive | inactive | inactive | inactive | inactive | inactive | inactive | inactive | inactive | inactive | inactive | inactive |
| CCOP(=O)(OCC)OCC | inactive | inactive | inactive | inactive | -0.738 | inactive | inactive | inactive |  | inactive | inactive | inactive | inactive | inactive | inactive | inactive | inactive | inactive |  | inactive |
| COC(=O)Nc1cccc(OC(=O)Nc2cccc(C)c2)c1 | inactive | inactive | inactive | inactive | 1.17 | inactive |  | inactive | inactive | inactive | inactive | inactive | inactive | inactive | inactive |  | 42.2 µM (active) | inactive | inactive | inactive |
| CCCCOCC1CO1 (stereo not given) | inactive | inactive | inactive | inactive | -0.958 | inactive | inactive | inactive | inactive | inactive | inactive | inactive | inactive | inactive | inactive | inactive | inactive | inactive | inactive | inactive |
| OCC(Cl)CCl (stereo not given) | inactive | inactive | inactive | inactive | 2.02 | inactive | inactive | inactive | inactive | inactive | inactive | inactive | inactive | inactive | inactive | inactive | inactive | inactive | inactive | inactive |
